According to article PMC7819943, “Rice protein-binding microarrays: a tool to detect cis-acting elements near promoter regions in rice”:
Over roughly 68,000 sequences, “fluorescence intensity (a.u.)” has its median near 9,100; the highest 2% begin near 16,000. What follows is part of a selection rich in the highest values, with near analogues and random picks from the rest.

molecular target: OsWRKY34 (Oryza sativa, UniProt Q0JBA9 1-250); assay: protein-binding microarray (RPBM); PBS, 2% BSA, 51.3 ng/ul salmon testes DNA, 50 uM zinc acetate, 200 nM TF, 25 C, 1 h; high values mean tight binding; conditions: protein: recombinant; tags: N-terminal polyhistidine and DsRed monomer fusion (pET32a); label: CyDye5-dUTP incorporated in the synthesized complementary strand; 3' TTTTT single-stranded linker to array surface; dsDNA, one strand shown
Sequence (Q0JBA9 entry or part of it): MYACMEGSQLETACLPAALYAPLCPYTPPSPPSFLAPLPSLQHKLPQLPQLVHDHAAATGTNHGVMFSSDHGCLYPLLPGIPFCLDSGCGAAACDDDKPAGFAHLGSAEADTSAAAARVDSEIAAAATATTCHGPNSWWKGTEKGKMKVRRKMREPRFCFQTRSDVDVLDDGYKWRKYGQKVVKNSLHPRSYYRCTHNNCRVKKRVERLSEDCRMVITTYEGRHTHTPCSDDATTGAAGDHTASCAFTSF
Method in brief: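 Transcription factors, each fused N-terminally to a polyhistidine tag and DsRed, were expressed in E. coli BL21-CodonPlus and purified on Ni–NTA. A custom Agilent array was made double-stranded by primer extension with Cy5-dUTP and blocked with 2% BSA. It was incubated with 200 nM protein in PBS, 2% BSA, salmon testes DNA and 50 µM zinc acetate at 25 °C for 1 h, then washed. The binding signal is per-feature fluorescence intensity (arbitrary units) read on an Axon 4000B scanner.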

Question: Which binding signal does the source give for “CTCCGTTTTTTAATAGATGACACCGTTGACTTTTTCTCACCGGAGTCACCTAGTGCAG” here?
Answer: 30600 fluorescence intensity (a.u.)

Question: How did the binding signal turn out when “GTCTCACCGGAGCTCCGCCGCCGCCGCCGCCGTTTTCTCCCGGAGTCACCTAGTGCAG” was run?
Answer: 25700 fluorescence intensity (a.u.)

Question: “CGTTTTTTAATAGATGACGCCATTGACTTTTTCTCACATACGGAGTCACCTAGTGCAG” was tested. Which binding signal did it give?
Answer: 11000 fluorescence intensity (a.u.)

Question: How did the binding signal turn out when “CTAATTAGTACTGCAATTTTGGGTCCTTGGGTTGTTAGAACGGAGTCACCTAGTGCAG” was run?
Answer: 16900 fluorescence intensity (a.u.)

Question: How did the binding signal turn out when “GAGGTGGCTTTGGCGGCGGAGTGGGAGGCGGTGGTGGTGGCGGAGTCACCTAGTGCAG” was run?
Answer: 10000 fluorescence intensity (a.u.)

Question: How did the binding signal turn out when “TCTCTCGTTTTCCACACACACGTTTTTTAAACTGCTAAACCGGAGTCACCTAGTGCAG” was run?
Answer: 10200 fluorescence intensity (a.u.)

Question: How did the binding signal turn out when “CGGCTTCTCGCTTTCTTGTTTCTCGTGGAGTTGCTTTTTTCGGAGTCACCTAGTGCAG” was run?
Answer: 17500 fluorescence intensity (a.u.)

Question: Which binding signal does the source give for “GGGGCGCCGCCGTTCGTCCTGCTGCTTCCGCCGCATCCTGCGGAGTCACCTAGTGCAG” here?
Answer: 9650 fluorescence intensity (a.u.)

Question: “TGGATGTCGCCGTCGGCGGGGTGGTGGGATTTGGAACTGGCGGAGTCACCTAGTGCAG” was tested. Which binding signal did it give?
Answer: 12500 fluorescence intensity (a.u.)

Question: With “TGTGGGACAGGATGGTCACTAATTTCCGGTTTTGGTTTTACGGAGTCACCTAGTGCAG” as the sequence, how does the binding signal read?
Answer: 8480 fluorescence intensity (a.u.)

Question: With “GCATGTGTTCGTTATGTGTGGTTGGAGATTTTCTCCCACACGGAGTCACCTAGTGCAG” as the sequence, how does the binding signal read?
Answer: 8470 fluorescence intensity (a.u.)

Question: With “TGTTGGTGAATGGTAATTTTTTGGGTTGATATGTTGCTGACGGAGTCACCTAGTGCAG” as the sequence, how does the binding signal read?
Answer: 9580 fluorescence intensity (a.u.)

Question: For “ACATTCTCTTATACCCATCACAATCATTTGCTCAATAGGGCGGAGTCACCTAGTGCAG”, which binding signal is on record?
Answer: 8620 fluorescence intensity (a.u.)

Question: Which binding signal does the source give for “TTGTTCTTGCTGCATTTCTTCTTCTCGTTTTTTTTTCTTTCGGAGTCACCTAGTGCAG” here?
Answer: 16900 fluorescence intensity (a.u.)

Question: “CCGTTGACTTGGATTTGTTCCTTTTTCATTTTTTATCGTTCGGAGTCACCTAGTGCAG” was tested. Which binding signal did it give?
Answer: 14700 fluorescence intensity (a.u.)

Question: “GAGCATCACAAGTCGCGACCTCACAGGGAGGGGCGGCGGCCGGAGTCACCTAGTGCAG” was tested. Which binding signal did it give?
Answer: 9060 fluorescence intensity (a.u.)

Question: With “AAGGCTTATCACTTCGATTTTTATTTTAGTCCTTGTACTTCGGAGTCACCTAGTGCAG” as the sequence, how does the binding signal read?
Answer: 8460 fluorescence intensity (a.u.)

Question: How did the binding signal turn out when “GTCCGCTGCTTTTCTCCCTTGTCGGTTATTTTACCTCTTCCGGAGTCACCTAGTGCAG” was run?
Answer: 18900 fluorescence intensity (a.u.)

Question: How did the binding signal turn out when “GAGATAGATGGGCCTGAAATGCGCCGATGGTCAGGCCTGCCGGAGTCACCTAGTGCAG” was run?
Answer: 8190 fluorescence intensity (a.u.)

Question: For “GAGGAGGTGGTGGCGCGGCGTTCTTGGGGCTGGAGAGGGTCGGAGTCACCTAGTGCAG”, which binding signal is on record?
Answer: 8790 fluorescence intensity (a.u.)

Question: “GGGGTTATGGTGGATTTGGTGCTTTGGGGCATTATGTTTACGGAGTCACCTAGTGCAG” was tested. Which binding signal did it give?
Answer: 13800 fluorescence intensity (a.u.)

Question: For “CACCAACGCGTCCCCACCGTGTCGCCTCCTGATTGGTTGTCGGAGTCACCTAGTGCAG”, which binding signal is on record?
Answer: 12100 fluorescence intensity (a.u.)

Question: “GAACTAGTCCGCCTAATTGTTGGCTCTCTTATCTCTTCATCGGAGTCACCTAGTGCAG” was tested. Which binding signal did it give?
Answer: 12100 fluorescence intensity (a.u.)

Question: How did the binding signal turn out when “AGAAGGAGAAGGCGGGGAGAGGCGGGGCGGCCACGGGAGACGGAGTCACCTAGTGCAG” was run?
Answer: 12500 fluorescence intensity (a.u.)

Question: “ATCCATCCATCTATTCGCTTCCCTTTCCTTGCACCTCTGCCGGAGTCACCTAGTGCAG” was tested. Which binding signal did it give?
Answer: 9050 fluorescence intensity (a.u.)

Question: For “TTTTGGTACGTTATTAGTGTGTGTATCAGTTTTTAAGTTCCGGAGTCACCTAGTGCAG”, which binding signal is on record?
Answer: 9430 fluorescence intensity (a.u.)

Question: With “CTAAATGTTTGACACCGTTGACTTTTTTAAATATGTTTGACGGAGTCACCTAGTGCAG” as the sequence, how does the binding signal read?
Answer: 23300 fluorescence intensity (a.u.)

Question: “CGCACCACCACCACCATTTCCACGCCCCTCTCTCCATTCCCGGAGTCACCTAGTGCAG” was tested. Which binding signal did it give?
Answer: 8680 fluorescence intensity (a.u.)

Question: With “GATATGCATTTTCCCTGCTTTCCCTGCTTTTCCCCTTTTTCGGAGTCACCTAGTGCAG” as the sequence, how does the binding signal read?
Answer: 16400 fluorescence intensity (a.u.)

Question: How did the binding signal turn out when “TTTTGTCTACTGCGCCTACCACGCCGTTGTCCACTACCTCCGGAGTCACCTAGTGCAG” was run?
Answer: 10400 fluorescence intensity (a.u.)

Question: “GTTGCAAAAGAGGCCTCTGACATGGTTCTTGCTGATGACACGGAGTCACCTAGTGCAG” was tested. Which binding signal did it give?
Answer: 8450 fluorescence intensity (a.u.)

Question: Which binding signal does the source give for “ACTTGATTTACGAACAGACATTTTTTATTTTTCTACACCACGGAGTCACCTAGTGCAG” here?
Answer: 9230 fluorescence intensity (a.u.)

Question: How did the binding signal turn out when “CGCCTCCGGCCTCCTCACGCACTGCCGCACCACGTCGCACCGGAGTCACCTAGTGCAG” was run?
Answer: 9020 fluorescence intensity (a.u.)

Question: “TTTCTTTCTTTCTTTCTTGGGATCTTTTCCTTCTTTTTTTCGGAGTCACCTAGTGCAG” was tested. Which binding signal did it give?
Answer: 12600 fluorescence intensity (a.u.)

Question: Which binding signal does the source give for “GTCTCATGTCACACTCACGTAGCTATATTTTTTATATTATCGGAGTCACCTAGTGCAG” here?
Answer: 9120 fluorescence intensity (a.u.)

Question: Which binding signal does the source give for “TACCTACTTTCTCATCTTAAGCAATCACTTCGACTTTAATCGGAGTCACCTAGTGCAG” here?
Answer: 9820 fluorescence intensity (a.u.)

Question: “CCTCGGCTCCCATCCACTACCGTTTGCTACTCCGGCGCCGCGGAGTCACCTAGTGCAG” was tested. Which binding signal did it give?
Answer: 10600 fluorescence intensity (a.u.)

Question: Which binding signal does the source give for “GTTCTCGGTGTGTACTTGGTCCATCAGTCTCTTCAGATCTCGGAGTCACCTAGTGCAG” here?
Answer: 8120 fluorescence intensity (a.u.)

Question: With “TTTTCTCCTTTCGCGTTGCGTCCGCGATCCGATCGATCGACGGAGTCACCTAGTGCAG” as the sequence, how does the binding signal read?
Answer: 9560 fluorescence intensity (a.u.)

Question: How did the binding signal turn out when “CAAGGTTTGTTTTCTTATCAGTTACTACTGCTTTTGTGGTCGGAGTCACCTAGTGCAG” was run?
Answer: 11100 fluorescence intensity (a.u.)

Question: For “ATTTTATATGATTTCTTACAGACTTTTTTTATCATTTTACCGGAGTCACCTAGTGCAG”, which binding signal is on record?
Answer: 9760 fluorescence intensity (a.u.)
